Assay [1] can be described thus: qHTS profiling for inhibitors of Plasmodium falciparum (DD2) proliferation (AID 743323). To be noted: lower = more inhibition; at 28.7 µM (top of the series). The method in brief:
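1536-well qHTS; infected RBCs 0.3% parasitemia/2.5% Hct final; cpd 72 h 37 C 5% CO2; lysis buffer + SYBR Green I, o/n RT dark; FI 485/535; norm. to 0.29 uM artemisinin and DMSO, plate-stack corrected.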
A general note: In qHTS, concentration-response curves come from the screen itself.

Assay [2] in a line: qHTS profiling for inhibitors of Plasmodium falciparum (HB3) proliferation (AID 743324; active = well fitted curve in the direction sought with a large enough effect; an effect the other way counts as inactive or inconclusive;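 also: 100% = DMSO vehicle wells and 0% = artemisinin-treated control wells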). The conditions noted are these: Plasmodium falciparum HB3 blood-stage proliferation; at 28.7 µM (top of the series). The method in brief: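 P. falciparum HB3 grown in erythrocytes (0.3% parasitemia, 2.5% hematocrit final) with compound for 72 h at 37 C, 5% CO2. Parasite DNA detected by SYBR Green after saponin/triton lysis overnight; normalized to 0.29 uM artemisinin and DMSO.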

Assay [3] can be described thus: qHTS profiling of the MIPE4 collection as inhibitors of Plasmodium falciparum (3D7) proliferation (AID 743344).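 Also: scaled between DMSO vehicle wells and 0.29 µM artemisinin as full inhibition.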 To be noted: P. falciparum 3D7 in erythrocytes, SYBR Green DNA fluorescence, 72 h; at 28.5 µM (top of the series) unless noted. The gist of the method:
(§1)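 Erythrocytes infected with P. falciparum (0.3% parasitemia, 2.5% hematocrit) incubated with compounds 72 h at 37 C, 5% CO2. Lysis with saponin/Triton buffer containing SYBR Green I, overnight at room temperature in the dark; DNA fluorescence (485/535 nm) normalised to 0.29 uM artemisinin and DMSO.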

A short description of assay [4]: qHTS profiling of the MIPE4 collection as inhibitors of Plasmodium falciparum (DD2) proliferation (AID 743345). To be noted: P. falciparum Dd2 in erythrocytes, SYBR Green DNA, 72 h; at 28.5 µM (top of the series) unless noted. The method in brief: as §1
Assay [5] is described as follows: qHTS profiling of the MIPE4 collection as inhibitors of Plasmodium falciparum (DD2) proliferation (Rep 2) (AID 743346). To be noted: P. falciparum Dd2 in erythrocytes, SYBR Green DNA, 72 h; at 28.5 µM (top of the series) unless noted. The method in brief:
as §1

Assay [6] in a line: qHTS profiling of the MIPE4 collection as inhibitors of Plasmodium falciparum (HB3) proliferation (AID 743347).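 Also: plate controls were DMSO vehicle wells for no effect and artemisinin wells for full effect.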 The conditions noted are these: P. falciparum HB3 in erythrocytes, SYBR Green DNA, 72 h; at 28.5 µM (top of the series) unless noted. The gist of the method: as §1
A short description of assay [7]: High-throughput drug toxicity screening in the BPDCN cell line Gen2.2 (AID 1224824).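 Also: cells exposed to compounds for 48 h before reading.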 The conditions noted are these: Gen2.2 BPDCN cells; at 45.8 µM (top of the series) unless noted. The method in brief: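 Gen2.2 cells (500/well) in phenol red-free RPMI with 10% FBS were exposed to compounds for 48 h at 37 °C, 5% CO2. Viability was read by CellTiter-Glo luminescence and normalized to DMSO (100%) and 9.2 uM bortezomib (0%).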

The nature of assay [8]: High-throughput drug toxicity screening in the BPDCN cell line Cal-1 (AID 1224825). The conditions noted are these: Cal-1 BPDCN cell viability, qHTS; at 45.8 µM (top of the series) unless noted. The gist of the method: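 500 Cal-1 cells/well, RPMI + glutamine + 10% FBS (phenol red-free); cpd added by pin tool; 48 h, 37C, 5% CO2; CTG 15 min RT, lumi read. Normalised: DMSO 100%, bortezomib 9.2 uM 0%.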

A short description of assay [9]: qHTS assay for measurement of the activity of small molecule inhibitors on Zika virus induced Caspase-3 activity in human iPSC derived neural progenitor cells (hNPCs) (AID 1224857; active = well fitted curve in the direction sought with a large enough effect; an effect the other way counts as inactive or inconclusive; also: % of control where 0% means no effect; nearly all actives have a fitted effect of over 65% in size). The gist of the method: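 After overnight (16–20 h) culture at 350 cells/well, hNPCs get compound, then ZIKV 2 FFU/cell one hour later. Six hours on, Caspase-Glo 3/7 is added and luminescence measured.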

The nature of assay [10]: qHTS assay for measurement of the activity of small molecule inhibitors on Zika virus induced Caspase-3 activity in human astrocytoma cells (AID 1224859; active = well fitted curve in the direction sought with a large enough effect; an effect the other way counts as inactive or inconclusive;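 also: plate controls were ZIKV-infected untreated cells for no effect and uninfected cells for full effect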). The method in brief: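 Inhibition of Zika-induced caspase-3/7 activity: SNB-19 cells, 1 h compound pretreatment, ZIKV 2 FFU/cell for 6 h at 37 C, Caspase-Glo luminescence read-out.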
The nature of assay [11]: qHTS Assay for Identifying Gametocytocidal Compounds (AID 743244; active = well fitted curve in the direction sought with a large enough effect; an effect the other way counts as inactive or inconclusive; also: potency is read from the fitted curve at half-maximal effect;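 as to max response: % is scaled to controls: 0 for no effect and ±100 for the full control effect; actives lower the fluorescent signal which means gametocytes are killed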). The conditions noted are these: P. falciparum 3D7 stage III-V gametocytes, alamarBlue, 72 h; max response: stronger effect = lower value. The gist of the method: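 Using 20,000 stage III–V 3D7 gametocytes per well, compounds were incubated 72 h under 37 °C/5% CO2. Viability was then assessed by 24 h alamarBlue reduction, measured fluorometrically at 525/598 nm.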

Inconclusive results are not listed. Active and inactive are the calls of the source. Unless noted, no rule for the calls is given here.

In the case of `COc1cc(N2CCC(N3CCN(C)CC3)CC2)ccc1Nc1ncc(Cl)c(Nc2ccccc2S(=O)(=O)C(C)C)n1`, the activity, percent of control in assay [1] worked out at 0.218%. In assay [2], the remaining proliferation (% of control), lower = more inhibition was -1.09%. The parasite growth, % of DMSO control in [3] was found to be 3.8%. Moreover, the parasite growth remaining, % of DMSO control (lower = more inhibition) in [4] stood at 7.75%. Besides, the parasite growth, % of control (lower = inhibition) in assay [5] amounted to 5.51%. The molecule further yielded a growth, % of control in assay [6] of 7.64%. Moreover, the cell viability, % of control (lower = more cytotoxic) in [7] was found to be 5.5%. In assay [8], the viability (% of control) came out at 2.84%. The Potency entry in [9] and in assay [10] was “inactive” throughout.
For the molecule `CC[C@H]1OC(=O)[C@H](C)[C@@H](O[C@H]2C[C@@](C)(OC)[C@@H](O)[C@H](C)O2)[C@H](C)[C@@H](O[C@@H]2O[C@H](C)C[C@H](N(C)C)[C@@H]2O)[C@](C)(O)C[C@@H](C)CN(C)[C@H](C)[C@@H](O)[C@]1(C)O`, the activity, percent of control in assay [1] is 19.2%. Also, in assay [2], the remaining proliferation (% of control), lower = more inhibition was 31.5%. In assay [3], this molecule displayed a parasite growth, % of DMSO control of 33.2%. The molecule further registered a parasite growth remaining, % of DMSO control (lower = more inhibition) in assay [4] of 24.6%. Besides, in assay [5], the parasite growth, % of control (lower = inhibition) was found to be 14%. The growth, % of control in assay [6] is 59%. In assay [7], the cell viability, % of control (lower = more cytotoxic) was 184%. For the same molecule, the viability (% of control) in [8] amounted to 120%. The Potency result in assay [9] and in assay [10] was “inactive” each time.
Take `COc1ccc(C2CC(c3ccccc3)=NN2c2ccc(S(N)(=O)=O)cc2)cc1` (configuration not stated): in assay [11], the max response was -8.6% (inactive). Moreover, in assay [1], the activity, percent of control stood at 40.1%. Further, in assay [2], the remaining proliferation (% of control), lower = more inhibition amounted to 19.1%. Besides, in assay [3], the parasite growth, % of DMSO control was found to be 50.4%. In [4], the parasite growth remaining, % of DMSO control (lower = more inhibition) was 99.9%. Moreover, the parasite growth, % of control (lower = inhibition) in assay [5] is 46.5%. The molecule also registered a growth, % of control in assay [6] of 66%. Besides, in assay [7], the cell viability, % of control (lower = more cytotoxic) is 76.6%. The viability (% of control) in assay [8] amounted to 27.3%. Besides, the Potency result in assay [9] and in assay [10] was “inactive” each time.
For the molecule `CCOC1OC(=O)C[C@H]1NC(=O)[C@@H]1CCCN1C(=O)[C@@H](NC(=O)c1ccc(N)c(Cl)c1)C(C)(C)C` (some centres not stated), in assay [7], the cell viability, % of control (lower = more cytotoxic) came to 49.8%. Moreover, the viability (% of control) in assay [8] came out at 16.7%.
`c1ccc2c(-c3cnn4cc(-c5ccc(N6CCNCC6)cc5)cnc34)ccnc2c1`: in assay [1], the activity, percent of control is -0.291%. For the same molecule, in assay [3], the parasite growth, % of DMSO control was determined as 4.34%. The parasite growth remaining, % of DMSO control (lower = more inhibition) in assay [4] was 5.98%. In addition, the parasite growth, % of control (lower = inhibition) in [5] is 6.79%. The growth, % of control in [6] was 5.81%. Besides, in assay [7], the cell viability, % of control (lower = more cytotoxic) is 3.03%. In addition, the viability (% of control) in [8] is 3.05%. Also, the Potency result in assay [9] and in [10] was “inactive” throughout.
For `O=C(N[C@@H](c1ccccc1)[C@@H]1CCCCN1)c1cccc(C(F)(F)F)c1Cl`, the Potency in assay [11] was 18.7 µM (active). Besides, in [1], the activity, percent of control turned out to be 16.6%. Moreover, in [2], the remaining proliferation (% of control), lower = more inhibition is 29.7%. In assay [3], the parasite growth, % of DMSO control worked out at 9.06%. In [4], this molecule came in with a parasite growth remaining, % of DMSO control (lower = more inhibition) of 8.97%. The parasite growth, % of control (lower = inhibition) in assay [5] came out at 26.8%. For the same molecule, the cell viability, % of control (lower = more cytotoxic) in assay [7] turned out to be 87.4%. The viability (% of control) in assay [8] worked out at 24.7%. The Potency entry in assay [9] and in assay [10] was “inactive” throughout.
The molecule `C=CCc1ccc(O)c(-c2ccc(O)c(CC=C)c2)c1` returned a parasite growth, % of DMSO control in [3] of 22.1%. Also, the parasite growth remaining, % of DMSO control (lower = more inhibition) in assay [4] came out at 75.6%. Moreover, the parasite growth, % of control (lower = inhibition) in assay [5] was determined as 27.4%. Besides, in [6], the growth, % of control is 3.7%. Further, the cell viability, % of control (lower = more cytotoxic) in assay [7] is 34.9%. In addition, the viability (% of control) in assay [8] is 21.1%. The Potency entry in [9] and in [10] was “inactive” in each case.
`CC(C)n1cnc2c(NCCCCCCNC(=O)OC(C)(C)C)nc(NCCO)nc21` returned a parasite growth, % of DMSO control in assay [3] of 20.1%. Moreover, the parasite growth remaining, % of DMSO control (lower = more inhibition) in assay [4] was 60.6%. Also, in [5], the parasite growth, % of control (lower = inhibition) was found to be 24.8%. In addition, the growth, % of control in [6] is 21.3%. In assay [7], the cell viability, % of control (lower = more cytotoxic) was found to be 186%. Moreover, the viability (% of control) in assay [8] was found to be 100%. In addition, the Potency entry in assay [9] and in [10] was “inactive” in each case.
For the molecule `O=C(NC1CCOCC1)c1ccc(-c2cc(-c3cn[nH]c3-c3ccccn3)ccn2)cc1`, the parasite growth, % of DMSO control in [3] was found to be 17.3%. The same molecule came in with a parasite growth remaining, % of DMSO control (lower = more inhibition) in [4] of 82.7%. In addition, the parasite growth, % of control (lower = inhibition) in [5] was 40.9%. The molecule further had a growth, % of control in assay [6] of 47.3%. The cell viability, % of control (lower = more cytotoxic) in assay [7] came out at 724%. In assay [8], the viability (% of control) is 131%. In addition, the Potency result in assay [9] and in [10] was “inactive” in each case.
Regarding `O=C1NC(=O)C(=Cc2ccc3c(c2)OC(F)(F)O3)S1`, the parasite growth, % of DMSO control in assay [3] is 86.7%. In [4], the parasite growth remaining, % of DMSO control (lower = more inhibition) is 95.4%. For the same molecule, the parasite growth, % of control (lower = inhibition) in assay [5] amounted to 126%. In assay [6], this molecule yielded a growth, % of control of 125%. Also, the cell viability, % of control (lower = more cytotoxic) in assay [7] came out at 54.2%. In addition, the viability (% of control) in assay [8] was found to be 83%. Moreover, the Potency entry in [9] and in assay [10] was “inactive” throughout.
`CO[C@H]1C[C@@H]2CC[C@@H](C)[C@@](O)(O2)C(=O)C(=O)N2CCCC[C@@H]2C(=O)O[C@H]([C@@H](C)C[C@@H]2CC[C@H](O)[C@H](OC)C2)CC(=O)[C@H](C)C=C(C)[C@@H](O)[C@@H](OC)C(=O)[C@H](C)C[C@H](C)C=CC=CC=C1C` showed a parasite growth, % of DMSO control in assay [3] of 5.33%. For the same molecule, the parasite growth remaining, % of DMSO control (lower = more inhibition) in assay [4] amounted to 9.31%. The parasite growth, % of control (lower = inhibition) in assay [5] worked out at 7.75%. The molecule further returned a growth, % of control in assay [6] of 6.63%. Besides, the cell viability, % of control (lower = more cytotoxic) in assay [7] is 5.13%. For the same molecule, the viability (% of control) in assay [8] came to 2.54%. Besides, the Potency entry in [9] and in assay [10] was “inactive” in each case.

Values taken from PubChem BioAssay (NCATS).
